# Experimental data as given in PubChem BioAssay (EPA / NIEHS).
# Inconclusive results are not listed. The source made the active and inactive calls. The calls were made as follows, unless noted: active = hit-call score of the fitted dose curve at least 0.9, where 1 is the maximum; inconclusive = response in the unintended direction; inactive = score below 0.9.
# Key:
# [1] = BSK_3C_VCAM1: BioMAP Diversity Plus: 3C Assay for Vascular cell adhesion molecule 1 (VCAM1) Biomarker Activity (AID 2282999; active = hit-call score of the fitted dose curve at least 0.9, where 1 is the maximum; inactive = score below 0.9); conditions: BioMAP 3C HUVEC, VCAM1 ELISA, cytokine-stimulated; actives raise or lower the signal
# Procedure, shortened: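 Human umbilical vein endothelial cells were dosed with compound for 24 h, after which cell-surface VCAM-1 was quantified by ELISA. Bidirectional curve fitting used DMSO as negative control and activity baseline.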
# [2] = BSK_4H_Eotaxin3: BioMAP Diversity Plus: 4H Assay for Eotaxin 3 Biomarker Activity (AID 2283000; active = hit-call score of the fitted dose curve at least 0.9, where 1 is the maximum; inactive = score below 0.9;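 also: CCL26 protein level quantified by ELISA in parallel with SRB cytotoxicity check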); conditions: primary human endothelial cells (HUVEC); actives raise or lower the signal
# Procedure, shortened: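 Human umbilical vein endothelial cells (BSK_4H system) dosed with test chemical; Eotaxin-3 (CCL26) measured by ELISA 24 h after dosing. Bidirectional curve fitting relative to DMSO negative control as baseline.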
# [3] = read-out: Intercellular Adhesion Molecule 1 (ICAM1), ICAM1 (gene 3383); experiment: BSK_3C_ICAM1: BioMAP Diversity Plus: 3C Assay for Intercellular Adhesion Molecule 1 (ICAM1) Biomarker Activity (AID 2283003; active = hit-call score of the fitted dose curve at least 0.9, where 1 is the maximum; inactive = score below 0.9); conditions: primary human endothelial cells (HUVEC); actives raise or lower the signal
# Procedure, shortened: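 HUVEC primary cells stimulated under 3C conditions; ICAM1 measured by ELISA 24 h after compound dosing. Curves fitted bidirectionally against the DMSO baseline. Overt cytotoxicity checked by SRB staining of parallel cultures.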
# [4] = molecular target: human Retinoic Acid Receptor beta (RARb), RARB (gene 5915) (UniProt P10826); experiment: ATG_RARb_TRANS: Attagene TRANS-FACTORIAL HepG2 Assay for human Retinoic Acid Receptor beta (AID 2283004)
# Procedure, shortened: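 Induction of reporter mRNA from a chimeric RARb-Gal4 construct was measured by RT-PCR, FAM labelling, HpaI digestion and capillary electrophoresis. Measurements followed 24 h compound treatment of transiently transfected human HepG2 liver cells, with DMSO as baseline.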
# [5] = BSK_3C_Proliferation: Cell Proliferation Assessment in the BioMAP Diversity Plus: 3C Assay (AID 2283006; active = hit-call score of the fitted dose curve at least 0.9, where 1 is the maximum; inactive = score below 0.9); conditions: primary human endothelial cells (HUVEC)
# Procedure, shortened: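 Subconfluent HUVEC (3C system) cultured with chemical; relative cell number read at 48 h by sulforhodamine B total-protein staining (0.1% SRB after 10% TCA fixation, 560 nm). Bidirectional fit relative to DMSO.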
# [6] = molecular target: Peroxisome proliferator-activated receptor gamma (Homo sapiens) (UniProt P37231); experiment: ATG_PPARg_TRANS: Attagene TRANS-FACTORIAL HepG2 Assay for human Peroxisome Proliferator-activated Receptor-gamma (PPARg) (AID 2283007)
# Procedure, shortened: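 Liver-derived HepG2 cells expressing an exogenous NR-Gal4 chimera alongside GAL4-UAS reporter genes; 24 h exposure. Fluorescence of reporter RT-PCR products, separated by capillary electrophoresis, gives mRNA induction relative to DMSO.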
# [7] = molecular target: human Retinoic Acid Receptor gamma (RARg), RARG (gene 5916) (UniProt P13631); experiment: ATG_RARg_TRANS: Attagene TRANS-FACTORIAL HepG2 Assay for human Retinoic Acid Receptor gamma (RARg) (AID 2283009)
# Procedure, shortened: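 HepG2 transiently transfected with GAL4-UAS reporter units and chimeric NR-Gal4 constructs; 24 h compound exposure. Reporter mRNA quantified by RT-PCR, FAM labeling, HpaI digestion and capillary electrophoresis; gain-of-signal versus DMSO.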
# [8] = molecular target: Retinoic acid receptor RXR-alpha (Homo sapiens) (UniProt P19793); experiment: ATG_RXRa_TRANS: Attagene TRANS-FACTORIAL HepG2 Assay for human Retinoid X Receptor alpha (RXRa) (AID 2283012)
# Procedure, shortened: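 HepG2 cells transiently transfected with GAL4-UAS reporter units and chimeric RXRa-Gal4 protein, treated 24 h. Reporter mRNA measured by RT-PCR, fluorescent labelling, HpaI digestion and capillary electrophoresis. Induction fitted against DMSO.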
# [9] = molecular target: human Thyroid Receptor alpha (THRa1), THRA (gene 7067) (UniProt P10827); experiment: ATG_THRa1_TRANS: Attagene TRANS-FACTORIAL HepG2 Assay for human Thyroid Receptor alpha (THRa1) (AID 2283014)
# Procedure, shortened: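 Transcripts from GAL4-UAS-driven reporters, measured after 24 h compound exposure by RT-PCR plus capillary electrophoresis of 6-FAM-labeled fragments, were fitted for gain of signal relative to DMSO. Cells: transiently transfected HepG2 expressing NR-Gal4 chimeras.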
# [10] = read-out: E-selectin (Homo sapiens) (UniProt P16581); experiment: BSK_3C_Eselectin: BioMAP Diversity Plus: 3C Assay for Eselectin Biomarker Activity (AID 2283015; active = hit-call score of the fitted dose curve at least 0.9, where 1 is the maximum; inactive = score below 0.9;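 also: cell surface E-selectin protein quantified by ELISA 24 h after dosing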); conditions: primary human endothelial cells (HUVEC); actives raise or lower the signal
# Procedure, shortened: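 E-selectin ELISA readout, fitted bidirectionally relative to DMSO, taken 24 h post-dosing in HUVEC cultures of the 3C system. Overt cytotoxicity tracked with sulforhodamine B staining of parallel wells.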
# [11] = read-out: Interleukin-1 alpha (IL1a), IL1A (gene 3552); experiment: BSK_BE3C_IL1a: BioMAP Diversity Plus: BE3C Assay for Interleukin-1 alpha (IL1a) Biomarker Activity (AID 2283016; active = hit-call score of the fitted dose curve at least 0.9, where 1 is the maximum; inactive = score below 0.9); conditions: primary human bronchial epithelial cells; actives raise or lower the signal
# Procedure, shortened: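 Human primary bronchial epithelial cells, 24 h chemical exposure; IL-1a quantified by ELISA, fitted bidirectionally against DMSO. Cytotoxicity assessed in parallel by SRB total-protein staining at the time of measurement.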
# [12] = read-out: Monocyte Chemoattractant Protein-1 (MCP1), CCL2 (gene 6347); experiment: BSK_3C_MCP1: BioMAP Diversity Plus: 3C Assay for Monocyte Chemoattractant Protein-1 (MCP1) Biomarker Activity (AID 2283017; active = hit-call score of the fitted dose curve at least 0.9, where 1 is the maximum; inactive = score below 0.9); conditions: primary human endothelial cells (HUVEC); actives raise or lower the signal
# Procedure, shortened: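 MCP-1 was measured by ELISA 24 h after dosing in primary HUVEC 3C cultures and fitted in both directions relative to DMSO; cytotoxicity was checked by SRB total-protein staining in parallel wells.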
# [13] = read-out: Monocyte Chemoattractant Protein-1 (MCP1), CCL2 (gene 6347); experiment: BSK_4H_MCP1: BioMAP Diversity Plus: 4H Assay for Monocyte Chemoattractant Protein-1 (MCP1) Biomarker Activity (AID 2283018; active = hit-call score of the fitted dose curve at least 0.9, where 1 is the maximum; inactive = score below 0.9); conditions: primary human endothelial cells (HUVEC); actives raise or lower the signal
# Procedure, shortened: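 Human umbilical vein endothelial cells (4H system) exposed to chemicals for 24 h in 96-well format. MCP-1 measured by ELISA; bidirectional fitting against DMSO, with SRB total-protein staining in parallel cultures for cytotoxicity.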
# [14] = molecular target: Retinoic acid receptor alpha (Homo sapiens) (UniProt P10276); experiment: ATG_RARa_TRANS: Attagene TRANS-FACTORIAL HepG2 Assay for human Retinoic Acid Receptor alpha (RARa) (AID 2283005)
# Procedure, shortened: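 HepG2 cells transiently transfected with multiple reporter units expressing chimeric RARα-GAL4 fusion, with GAL4-UAS-driven reporters. After 24 h compound exposure, reporter mRNA induction quantified by RT-PCR and capillary electrophoresis with fluorescent labeling; gain-of-signal fitted relative to DMSO control.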
# [15] = molecular target: Nuclear receptor subfamily 1 group I member 2 (Homo sapiens) (UniProt O75469); experiment: ATG_PXR_TRANS: Attagene TRANS-FACTORIAL HepG2 Assay for human Pregnane X Receptor (PXR) (AID 2283008)
# Procedure, shortened: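 Read-out is fluorescence of labelled reporter cDNA fragments separated by capillary electrophoresis after RT-PCR and HpaI digestion. Source: HepG2 cells carrying PXR-GAL4/UAS reporter constructs, treated 24 h; activity fitted upward relative to DMSO.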
# [16] = molecular target: human Peroxisome Proliferator-activated Receptor delta (PPARd), PPARD (gene 5467) (UniProt Q03181); experiment: ATG_PPARd_TRANS: Attagene TRANS-FACTORIAL HepG2 Assay for human Peroxisome Proliferator-activated Receptor delta (PPARd) (AID 2283002)
# Procedure, shortened: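 HepG2 cells transiently transfected with multiplexed GAL4-UAS reporter units and exogenous chimeric NR-Gal4 proteins; 24 h compound exposure. Reporter mRNA measured by RT-PCR, 6-FAM labelling, HpaI digestion and capillary electrophoresis; gain of signal versus DMSO.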
# [17] = molecular target: human Peroxisome Proliferator-activated Receptor alpha (PPARa), PPARA (gene 5465) (UniProt Q07869); experiment: ATG_PPARa_TRANS: Attagene TRANS-FACTORIAL HepG2 Assay for human Peroxisome Proliferator-activated Receptor alpha (PPARa) (AID 2283001)
# Procedure, shortened: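 Gain-of-signal endpoint: reporter mRNA induction relative to DMSO, detected by fluorescent RT-PCR and capillary electrophoresis. HepG2 cells transiently carried GAL4-UAS-driven reporter units plus NR-Gal4 fusion; exposure lasted 24 h.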
# [18] = molecular target: human RAR-related Orphan Receptor gamma (RORg), RORC (gene 6097) (UniProt P51449); experiment: ATG_RORg_TRANS: Attagene TRANS-FACTORIAL HepG2 Assay for human RAR-related Orphan Receptor gamma (RORg) (AID 2283011)
# Procedure, shortened: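 Reporter transcripts from a transfected RORg-GAL4 chimera in HepG2 cells were quantified 24 h after dosing by RT-PCR, 6-FAM labelling, HpaI digestion and capillary electrophoresis; increases over DMSO baseline were fitted.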
# [19] = molecular target: human Retinoid X Receptor beta (RXRb), RXRB (gene 6257) (UniProt P28702); experiment: ATG_RXRb_TRANS: Attagene TRANS-FACTORIAL HepG2 Assay for human Retinoid X Receptor beta (RXRb) (AID 2283013)
# Procedure, shortened: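 HepG2 cells were transiently transfected with multiplexed GAL4-UAS reporters and a chimeric RXRb-Gal4 construct, then exposed for 24 h. Reporter mRNA was quantified by RT-PCR, FAM labeling, HpaI digestion and capillary electrophoresis; gain of signal was scored against DMSO.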
# [20] = molecular target: human RAR-related Orphan Receptor beta (RORb), RORB (gene 6096) (UniProt Q92753); experiment: ATG_RORb_TRANS: Attagene TRANS-FACTORIAL HepG2 Assay for human RAR-related Orphan Receptor beta (RORb) (AID 2283010)
# Procedure, shortened: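 HepG2 cells transiently transfected with GAL4-UAS reporter units expressing chimeric NR-Gal4 protein; reporter mRNA measured 24 h after dosing by RT-PCR, 6-FAM labelling and capillary electrophoresis. Gain-of-signal fitted relative to DMSO baseline.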
# human Retinoic Acid Receptor gamma (RARg), RARG (gene 5916), sequence (P13631 whole entry, looked up, the tested form may be a part): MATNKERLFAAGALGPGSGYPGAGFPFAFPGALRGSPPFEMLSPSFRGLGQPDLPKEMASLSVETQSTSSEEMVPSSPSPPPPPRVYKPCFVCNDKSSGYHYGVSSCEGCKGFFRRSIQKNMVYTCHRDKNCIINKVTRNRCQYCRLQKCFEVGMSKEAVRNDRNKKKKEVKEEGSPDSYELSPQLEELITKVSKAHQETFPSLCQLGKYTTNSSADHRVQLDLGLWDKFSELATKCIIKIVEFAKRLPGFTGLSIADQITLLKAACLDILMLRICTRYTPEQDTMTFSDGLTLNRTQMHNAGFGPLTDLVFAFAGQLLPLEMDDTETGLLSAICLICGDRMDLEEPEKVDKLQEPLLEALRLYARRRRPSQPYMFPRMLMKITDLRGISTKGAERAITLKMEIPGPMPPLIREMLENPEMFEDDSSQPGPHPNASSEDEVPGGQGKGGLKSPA
# Retinoic acid receptor RXR-alpha (Homo sapiens), sequence (P19793 whole entry, looked up, the tested form may be a part): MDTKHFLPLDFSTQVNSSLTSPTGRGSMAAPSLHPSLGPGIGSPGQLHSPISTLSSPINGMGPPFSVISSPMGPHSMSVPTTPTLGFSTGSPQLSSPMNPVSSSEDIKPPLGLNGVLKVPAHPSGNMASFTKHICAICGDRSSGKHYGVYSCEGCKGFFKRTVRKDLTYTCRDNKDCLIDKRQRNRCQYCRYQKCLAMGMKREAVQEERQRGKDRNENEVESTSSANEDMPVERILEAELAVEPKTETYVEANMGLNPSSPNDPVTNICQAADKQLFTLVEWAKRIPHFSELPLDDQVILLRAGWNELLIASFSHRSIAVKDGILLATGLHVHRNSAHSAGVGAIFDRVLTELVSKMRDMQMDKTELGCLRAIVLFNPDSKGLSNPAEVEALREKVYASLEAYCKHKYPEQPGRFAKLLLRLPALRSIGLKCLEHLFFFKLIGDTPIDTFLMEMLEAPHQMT
# Nuclear receptor subfamily 1 group I member 2 (Homo sapiens), sequence (O75469 whole entry, looked up, the tested form may be a part): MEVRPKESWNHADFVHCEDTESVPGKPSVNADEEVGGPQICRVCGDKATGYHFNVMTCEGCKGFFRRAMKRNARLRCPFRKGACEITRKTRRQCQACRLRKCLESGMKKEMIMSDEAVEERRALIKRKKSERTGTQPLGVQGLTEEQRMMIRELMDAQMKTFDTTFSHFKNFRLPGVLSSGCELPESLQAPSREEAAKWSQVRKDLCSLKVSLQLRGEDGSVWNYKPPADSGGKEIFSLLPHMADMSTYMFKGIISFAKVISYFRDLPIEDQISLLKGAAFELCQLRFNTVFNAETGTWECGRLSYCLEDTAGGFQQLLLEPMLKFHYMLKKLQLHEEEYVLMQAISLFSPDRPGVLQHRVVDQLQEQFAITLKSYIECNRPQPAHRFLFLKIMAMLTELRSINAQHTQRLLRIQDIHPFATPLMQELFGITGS
# Peroxisome proliferator-activated receptor gamma (Homo sapiens), sequence (P37231 whole entry, looked up, the tested form may be a part): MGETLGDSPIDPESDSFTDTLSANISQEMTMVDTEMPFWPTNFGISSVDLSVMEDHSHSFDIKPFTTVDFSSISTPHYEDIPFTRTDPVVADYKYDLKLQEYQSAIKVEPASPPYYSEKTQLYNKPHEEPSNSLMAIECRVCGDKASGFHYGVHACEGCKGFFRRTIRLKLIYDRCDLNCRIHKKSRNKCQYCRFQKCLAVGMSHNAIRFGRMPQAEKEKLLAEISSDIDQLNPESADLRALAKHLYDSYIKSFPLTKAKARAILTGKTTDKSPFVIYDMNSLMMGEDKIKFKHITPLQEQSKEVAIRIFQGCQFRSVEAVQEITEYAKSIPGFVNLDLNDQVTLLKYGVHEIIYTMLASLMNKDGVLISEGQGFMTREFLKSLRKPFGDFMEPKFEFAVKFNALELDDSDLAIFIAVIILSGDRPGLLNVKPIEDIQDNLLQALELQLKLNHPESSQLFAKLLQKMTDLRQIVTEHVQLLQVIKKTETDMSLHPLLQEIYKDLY
# human Peroxisome Proliferator-activated Receptor delta (PPARd), PPARD (gene 5467), sequence (Q03181 whole entry, looked up, the tested form may be a part): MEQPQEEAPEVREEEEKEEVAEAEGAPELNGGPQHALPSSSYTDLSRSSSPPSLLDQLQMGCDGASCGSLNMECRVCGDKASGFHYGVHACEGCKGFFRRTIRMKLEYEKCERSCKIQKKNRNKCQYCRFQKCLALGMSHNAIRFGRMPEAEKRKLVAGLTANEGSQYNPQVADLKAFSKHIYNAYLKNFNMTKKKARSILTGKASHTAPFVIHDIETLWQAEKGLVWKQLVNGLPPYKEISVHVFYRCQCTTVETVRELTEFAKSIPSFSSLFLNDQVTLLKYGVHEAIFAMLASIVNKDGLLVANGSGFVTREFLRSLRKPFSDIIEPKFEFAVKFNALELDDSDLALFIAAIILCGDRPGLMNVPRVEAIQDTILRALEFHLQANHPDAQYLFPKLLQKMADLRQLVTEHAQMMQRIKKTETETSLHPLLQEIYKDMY
# human RAR-related Orphan Receptor gamma (RORg), RORC (gene 6097), sequence (P51449 whole entry, looked up, the tested form may be a part): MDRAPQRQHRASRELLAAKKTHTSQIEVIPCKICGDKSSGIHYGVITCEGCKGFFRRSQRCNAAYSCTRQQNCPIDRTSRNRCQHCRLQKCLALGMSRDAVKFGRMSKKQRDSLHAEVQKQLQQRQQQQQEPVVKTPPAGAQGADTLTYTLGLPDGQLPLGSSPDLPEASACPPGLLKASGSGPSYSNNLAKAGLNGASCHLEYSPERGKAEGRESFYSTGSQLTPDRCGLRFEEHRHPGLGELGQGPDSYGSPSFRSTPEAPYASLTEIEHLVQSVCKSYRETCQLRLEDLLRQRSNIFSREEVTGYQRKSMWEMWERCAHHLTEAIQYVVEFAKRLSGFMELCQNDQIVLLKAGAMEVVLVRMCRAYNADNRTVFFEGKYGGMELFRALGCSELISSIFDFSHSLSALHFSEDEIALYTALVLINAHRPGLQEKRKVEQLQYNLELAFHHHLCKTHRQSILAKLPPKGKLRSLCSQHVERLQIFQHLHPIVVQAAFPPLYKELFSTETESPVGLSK
# E-selectin (Homo sapiens), sequence (P16581 whole entry, looked up): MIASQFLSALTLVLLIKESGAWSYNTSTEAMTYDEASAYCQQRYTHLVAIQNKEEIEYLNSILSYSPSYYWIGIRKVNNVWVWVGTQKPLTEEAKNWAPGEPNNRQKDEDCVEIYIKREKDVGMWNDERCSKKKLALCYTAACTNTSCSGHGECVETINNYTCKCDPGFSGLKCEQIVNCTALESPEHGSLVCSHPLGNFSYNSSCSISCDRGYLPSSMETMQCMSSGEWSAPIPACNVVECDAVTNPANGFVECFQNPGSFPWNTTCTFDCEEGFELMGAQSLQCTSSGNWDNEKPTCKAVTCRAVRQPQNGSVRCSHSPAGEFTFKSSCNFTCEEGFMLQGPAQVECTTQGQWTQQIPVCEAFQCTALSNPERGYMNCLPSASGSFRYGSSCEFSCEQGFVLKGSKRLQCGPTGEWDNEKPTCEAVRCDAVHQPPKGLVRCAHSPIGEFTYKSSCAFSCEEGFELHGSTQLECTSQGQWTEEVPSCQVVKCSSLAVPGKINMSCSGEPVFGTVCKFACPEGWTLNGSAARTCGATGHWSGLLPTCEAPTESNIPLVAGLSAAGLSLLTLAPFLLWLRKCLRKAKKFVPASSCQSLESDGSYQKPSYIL
# human Thyroid Receptor alpha (THRa1), THRA (gene 7067), sequence (P10827 whole entry, looked up, the tested form may be a part): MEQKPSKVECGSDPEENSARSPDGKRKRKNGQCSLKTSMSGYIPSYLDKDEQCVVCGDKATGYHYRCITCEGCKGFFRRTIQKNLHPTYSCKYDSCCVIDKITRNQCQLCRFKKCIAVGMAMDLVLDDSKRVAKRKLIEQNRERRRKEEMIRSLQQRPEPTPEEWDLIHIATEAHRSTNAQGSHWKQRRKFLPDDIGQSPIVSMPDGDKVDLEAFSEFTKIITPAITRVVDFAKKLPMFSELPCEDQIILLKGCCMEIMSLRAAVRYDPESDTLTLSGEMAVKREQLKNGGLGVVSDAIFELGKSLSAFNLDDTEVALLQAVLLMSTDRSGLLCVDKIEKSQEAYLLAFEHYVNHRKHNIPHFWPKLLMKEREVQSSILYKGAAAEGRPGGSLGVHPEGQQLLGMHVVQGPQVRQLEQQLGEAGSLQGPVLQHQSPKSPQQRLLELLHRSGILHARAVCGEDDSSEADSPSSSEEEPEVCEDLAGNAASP
# human Retinoic Acid Receptor beta (RARb), RARB (gene 5915), sequence (P10826 whole entry, looked up, the tested form may be a part): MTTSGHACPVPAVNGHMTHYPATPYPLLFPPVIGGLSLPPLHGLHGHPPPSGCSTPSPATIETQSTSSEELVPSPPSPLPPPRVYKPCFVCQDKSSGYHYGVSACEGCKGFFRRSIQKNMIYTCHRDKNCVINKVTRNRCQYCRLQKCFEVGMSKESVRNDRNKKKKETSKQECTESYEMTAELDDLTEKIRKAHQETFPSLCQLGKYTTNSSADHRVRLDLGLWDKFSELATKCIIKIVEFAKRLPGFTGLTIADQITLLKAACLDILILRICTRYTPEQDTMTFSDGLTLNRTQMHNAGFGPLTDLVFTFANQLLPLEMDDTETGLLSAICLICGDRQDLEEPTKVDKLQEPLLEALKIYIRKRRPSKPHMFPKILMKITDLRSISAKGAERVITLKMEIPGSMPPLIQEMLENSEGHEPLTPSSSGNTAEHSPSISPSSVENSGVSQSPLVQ
# human Peroxisome Proliferator-activated Receptor alpha (PPARa), PPARA (gene 5465), sequence (Q07869 whole entry, looked up, the tested form may be a part): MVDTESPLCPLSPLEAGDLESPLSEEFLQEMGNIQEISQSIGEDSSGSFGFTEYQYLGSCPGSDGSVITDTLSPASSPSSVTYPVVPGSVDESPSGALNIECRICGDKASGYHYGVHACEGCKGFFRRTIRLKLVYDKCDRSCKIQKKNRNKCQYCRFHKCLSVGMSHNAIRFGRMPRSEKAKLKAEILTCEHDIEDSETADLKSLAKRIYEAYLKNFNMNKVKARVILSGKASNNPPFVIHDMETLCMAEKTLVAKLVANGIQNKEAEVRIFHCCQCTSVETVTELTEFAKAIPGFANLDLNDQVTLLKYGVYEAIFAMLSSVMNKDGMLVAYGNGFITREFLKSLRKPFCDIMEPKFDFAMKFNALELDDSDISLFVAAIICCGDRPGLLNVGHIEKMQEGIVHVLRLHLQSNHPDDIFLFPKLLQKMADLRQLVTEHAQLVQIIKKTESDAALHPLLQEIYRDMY
smiles,measurement,setting,value
Cc1ccc(O)cc1C,outcome,[1],inactive
same,outcome,[2],inactive
same,outcome,[3],inactive
same,outcome,[4],inactive
same,outcome,[5],inactive
same,outcome,[6],inactive
same,outcome,[7],inactive
same,outcome,[8],inactive
same,outcome,[9],inactive
same,outcome,[10],inactive
same,outcome,[11],inactive
same,outcome,[12],inactive
same,outcome,[13],inactive
FC(F)(F)C(F)(C(F)(F)F)C(F)(F)C(F)(F)CC1CO1 (stereo not drawn),outcome,[1],inactive
same,outcome,[2],inactive
same,outcome,[3],inactive
same,outcome,[4],inactive
same,outcome,[14],inactive
same,outcome,[5],inactive
same,outcome,[6],inactive
same,outcome,[15],inactive
same,outcome,[7],inactive
same,outcome,[8],inactive
same,outcome,[9],inactive
same,outcome,[10],inactive
same,outcome,[11],inactive
same,outcome,[12],inactive
same,outcome,[13],inactive
OCC(F)(F)OC(F)(F)C(F)(F)OC(F)(F)CO,outcome,[1],inactive
same,outcome,[2],inactive
same,outcome,[16],inactive
same,outcome,[3],inactive
same,outcome,[4],inactive
same,outcome,[5],inactive
same,outcome,[6],inactive
same,outcome,[15],inactive
same,outcome,[7],inactive
same,outcome,[8],inactive
same,outcome,[10],inactive
same,outcome,[11],inactive
same,outcome,[12],inactive
same,outcome,[13],inactive
CCN(CC)c1ccccc1,outcome,[1],inactive
same,outcome,[2],inactive
same,outcome,[17],inactive
same,outcome,[3],inactive
same,outcome,[5],inactive
same,outcome,[15],inactive
same,outcome,[10],inactive
same,outcome,[11],inactive
same,outcome,[12],inactive
same,outcome,[13],inactive
CCCCc1ccc(O)cc1,outcome,[17],inactive
same,outcome,[16],inactive
same,outcome,[4],inactive
same,AC50,[6],57100 nM (active)
same,outcome,[15],inactive
same,outcome,[7],inactive
same,outcome,[8],inactive
CCN(CC)C1CCCCC1,outcome,[6],inactive
same,outcome,[15],inactive
same,outcome,[7],inactive
same,outcome,[18],inactive
Cc1cc(C)c(C(=O)P(=O)(c2ccccc2)c2ccccc2)c(C)c1,AC50,[15],57.6 nM (active)
CC(O)C#N (stereo not drawn),outcome,[4],inactive
same,outcome,[6],inactive
same,outcome,[18],inactive
same,outcome,[8],inactive
same,outcome,[9],inactive
CCCCOCC1CO1 (stereo not drawn),outcome,[17],inactive
same,outcome,[16],inactive
same,outcome,[6],inactive
same,outcome,[15],inactive
CC(C)(C)N(NC(=O)c1ccc(Cl)cc1)C(=O)c1ccccc1,outcome,[6],inactive
same,outcome,[15],inactive
same,outcome,[7],inactive
same,outcome,[19],inactive
O=c1[nH]c2ccccc2c(=O)o1,outcome,[17],inactive
same,outcome,[16],inactive
same,outcome,[14],inactive
same,outcome,[6],inactive
same,outcome,[15],inactive
same,outcome,[7],inactive
same,outcome,[18],inactive
same,outcome,[8],inactive
O=C(O)CF,outcome,[17],inactive
same,outcome,[20],inactive
same,outcome,[18],inactive
same,outcome,[8],inactive
CC1=C(C(=O)Nc2ccccc2)S(=O)(=O)CCO1,outcome,[17],inactive
same,AC50,[6],1900 nM (active)
same,outcome,[15],inactive
same,outcome,[8],inactive
